PubChem BioAssay (EPA / NIEHS)
The source holds several records for some structures; these can differ, active in one and inactive in another. Calls of active or inactive are those of the source. How the source made its calls: active means hit-call score of the fitted dose curve at least 0.9, where 1 is the maximum; inactive means score below 0.9.

test: BSK_3C_VCAM1: BioMAP Diversity Plus: 3C Assay for Vascular cell adhesion molecule 1 (VCAM1) Biomarker Activity (AID 2282999); settings: BioMAP 3C HUVEC, VCAM1 ELISA, cytokine-stimulated; actives raise or lower the signal
In short: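 Endothelial cells from human umbilical vein are treated with test chemical. At 24 h, VCAM-1 is measured by ELISA, and responses in either direction are fitted relative to DMSO.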

SMILES | outcome | AC50
CCC(=O)C(CC(C)N(C)C)(c1ccccc1)c1ccccc1 (stereo not drawn) | inactive | 
CCNc1nc(NC(C)(C)C)nc(SC)n1 | inactive | 
CC(C)(C)CC(C)(C)c1ccc(O)cc1 |  | 6.92 µM (active)
CCOP(=S)(OCC)SCCS(=O)(=O)CC | inactive | 
CC(=O)[O][Hg][c]1ccccc1 |  | 2.36 µM (active)
O=C(O)C(F)(F)C(F)(F)C(F)(F)C(F)(F)C(F)(F)C(F)(F)F | inactive | 
CCC(C)(C)c1ccc(O)c(C(C)(C)CC)c1 |  | 11.5 µM (active)
CN(C)N=O | inactive | 
CC(=O)OC(c1ccccc1)C(Cl)(Cl)Cl (stereo not drawn) | inactive | 
CC(C)(c1ccccc1)c1ccc(O)c(C(C)(C)c2ccccc2)c1 |  | 9.15 µM (active)
C[C@@H]1C[C@@H]([C@H](O)CC2CC(=O)NC(=O)C2)C(=O)[C@@H](C)C1 |  | 12.4 µM (active)
O=C1C2(Cl)C3(Cl)C4(Cl)C(Cl)(Cl)C5(Cl)C3(Cl)C1(Cl)C5(Cl)C24Cl (stereo not drawn) |  | 10.2 µM (active)
ClC1(Cl)C2(Cl)C3(Cl)C4(Cl)C(Cl)(Cl)C5(Cl)C3(Cl)C1(Cl)C5(Cl)C24Cl (stereo not drawn) | inactive | 
CCN1CCC2(CC1)COc1cc3c(cc12)N(C(=O)c1ccc(-c2ccc(-c4nnc(C)o4)cc2C)cc1)CC3 |  | 26.9 µM (active)
O=C(O)C(F)(F)C(F)(F)C(F)(F)C(F)(F)C(F)(F)C(F)(F)C(F)(F)C(F)(F)C(F)(F)C(F)(F)F | inactive | 36.9 µM (active)
CC(C)c1ccc(CO)cc1 | inactive | 
COC[C@H](C)N(C(=O)CCl)c1c(C)csc1C | inactive | 
Oc1cccc2cccnc12 |  | 10.4 µM (active)

test: BSK_4H_Eotaxin3: BioMAP Diversity Plus: 4H Assay for Eotaxin 3 Biomarker Activity (AID 2283000); settings: primary human endothelial cells (HUVEC); actives raise or lower the signal;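 on outcome: CCL26 protein level quantified by ELISA in parallel with SRB cytotoxicity check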
In short: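 Human umbilical vein endothelial cells (BSK_4H system) dosed with test chemical; Eotaxin-3 (CCL26) measured by ELISA 24 h after dosing. Bidirectional curve fitting relative to DMSO negative control as baseline.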

SMILES | outcome | AC50
CCC(=O)C(CC(C)N(C)C)(c1ccccc1)c1ccccc1 (stereo not drawn) | inactive | 
CCNc1nc(NC(C)(C)C)nc(SC)n1 | inactive | 
CC(C)(C)CC(C)(C)c1ccc(O)cc1 |  | 8.11 µM (active)
CCOP(=S)(OCC)SCCS(=O)(=O)CC | inactive | 
CC(=O)[O][Hg][c]1ccccc1 |  | 1.78 µM (active)
O=C(O)C(F)(F)C(F)(F)C(F)(F)C(F)(F)C(F)(F)C(F)(F)F | inactive | 
CCC(C)(C)c1ccc(O)c(C(C)(C)CC)c1 |  | 11.1 µM (active)
CN(C)N=O | inactive | 
CC(=O)OC(c1ccccc1)C(Cl)(Cl)Cl (stereo not drawn) | inactive | 
CC(C)(c1ccccc1)c1ccc(O)c(C(C)(C)c2ccccc2)c1 |  | 9.16 µM (active)
C[C@@H]1C[C@@H]([C@H](O)CC2CC(=O)NC(=O)C2)C(=O)[C@@H](C)C1 |  | 9.12 µM (active)
O=C1C2(Cl)C3(Cl)C4(Cl)C(Cl)(Cl)C5(Cl)C3(Cl)C1(Cl)C5(Cl)C24Cl (stereo not drawn) |  | 10.4 µM (active)
ClC1(Cl)C2(Cl)C3(Cl)C4(Cl)C(Cl)(Cl)C5(Cl)C3(Cl)C1(Cl)C5(Cl)C24Cl (stereo not drawn) | inactive | 
CCN1CCC2(CC1)COc1cc3c(cc12)N(C(=O)c1ccc(-c2ccc(-c4nnc(C)o4)cc2C)cc1)CC3 |  | 24.1 µM (active)
O=C(O)C(F)(F)C(F)(F)C(F)(F)C(F)(F)C(F)(F)C(F)(F)C(F)(F)C(F)(F)C(F)(F)C(F)(F)F | inactive | 33.4 µM (active)
CC(C)c1ccc(CO)cc1 | inactive | 
COC[C@H](C)N(C(=O)CCl)c1c(C)csc1C | inactive | 
Oc1cccc2cccnc12 |  | 2.69 µM (active)
